# In all, about 290,000 compounds went through this assay and about 3,000 (1%) were called active. Cut-off read from the data, not from the text of the source: active = inhibition mostly above about 36% (no sharp cut-off); inactive = mostly below about 34%. What follows is part of a selection rich in actives, with near analogues and random picks from the rest.
# Assay: inhibition of NOD1-driven NF-kB reporter – cell-based, luminescence, uHTS, primary screen (AID 1578);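 note: HEK-293T reporter cells stimulated with the NOD1 agonist gamma-tri-DAP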
# Conditions: NOD1-driven NF-kB luciferase reporter cells, at 4 µM, active compounds read high
row,Structure (SMILES),inhibition
1,Nc1nc2ccccc2n1C(=O)c1ccccc1,-26.6% (inactive)
2,CCCCNC(=O)[C@H](Cc1c[nH]c2ccccc12)NC(=O)c1ccccc1Cl,-18.4% (inactive)
3,CCOC(=O)[C@@H]1[C@H]2COc3ccc(Br)cc3[C@H]2N2C(=O)N(c3ccc(C)cc3)C(=O)[C@]12C,-18.3% (inactive)
4,O=C(COC(=O)Cc1ccc(-c2ccccc2)cc1)NCc1ccc(F)cc1,-4.2% (inactive)
5,Cn1cnc2cc(NC(=O)COc3ccccc3)ccc21,-63.1% (inactive)
6,COCCn1c(SCC(=O)Nc2cccc(C(=O)OC)c2)nc2ccccc2c1=O,2.6% (inactive)
7,O=C(/C=C/c1ccc2c(c1)OCO2)c1ccccn1,-6.5% (inactive)
8,CC1(C)CC(=O)c2sc(NS(=O)(=O)c3ccccc3)nc2C1,-13.7% (inactive)
9,O=S(=O)(Nc1ccc2c(c1)CCC2)c1cccs1,11.6% (inactive)
10,COc1ccc2c(c1)sc1nc(-c3ccccc3)cn12,34.4% (active)
11,CCCCCCCCCCCC(=O)NC(C(=O)OCC)C(O)c1cccc([N+](=O)[O-])c1 (configuration not stated),34.1% (inactive)
12,CCCS(=O)(=O)N1CCCC(C(=O)Oc2ccc(OC)cc2)C1 (configuration not stated),-5.5% (inactive)
13,CCOC(=O)/C(=C\c1ccc(OC(F)F)cc1)C1=Nn2c(nnc2-c2ccc(Cl)cc2)SC1,92.7% (active)
14,COc1cc(OC)cc(C(=O)Nc2cccc(NC(=O)c3ccccc3)c2)c1,2.4% (inactive)
15,Cc1ccc(S(=O)(=O)c2nc(S(C)(=O)=O)sc2N2CCCCC2C)cc1 (configuration not stated),55.1% (active)
16,Nc1c(Br)c(=O)[nH]c(=O)n1-c1ccccc1,6.9% (inactive)
17,CN(C(=S)NC(=O)Cc1ccccc1)c1ccccc1,-27.4% (inactive)
18,Nc1nc(CCl)nc(N(c2ccccc2)c2ccccc2)n1,50.5% (active)
19,COc1ccc2c(/C=N/NS(=O)(=O)c3ccc(C)cc3)c[nH]c2c1,-6.6% (inactive)
20,Nc1cccc(C(=O)OCC(=O)Nc2cccc3c2C(=O)c2ccccc2C3=O)c1,-3.2% (inactive)
21,COc1ccc(C(=O)/C=C/Sc2nc3ccccc3o2)cc1,38.4% (active)
22,O=C(c1cccs1)N1CCC(C(=O)N2CCN(Cc3ccc4c(c3)OCO4)CC2)CC1,-24.9% (inactive)
23,O=C(Nc1cccnc1)Nc1ccccc1Cl,-8.9% (inactive)

row,Structure (SMILES),inhibition
1,CN(CCCN1CCOCC1)C(=O)c1cc(COc2cccc(C(F)(F)F)c2)on1,-8.6% (inactive)
2,c1ccc2c(CCNc3ncnc4nc[nH]c34)c[nH]c2c1,20.4% (inactive)
3,CCOC(=O)C1(CCc2ccccc2)CCN(C(=O)CCn2cnnn2)CC1,-48% (inactive)
4,COc1cc(Br)c(CC(=O)O)cc1OC,4% (inactive)
5,C=C1CCC[C@]2(C)C[C@H]3OC(=O)C(CN4CC(C)OC(C)C4)[C@H]3C[C@@H]12 (some centres not stated),-4.7% (inactive)
6,Fc1ccccc1CNc1ncnc2sccc12,25.2% (inactive)
7,COc1ccc(Sc2nnc(Cc3ccccc3)c3ccccc23)cc1,46.4% (inactive)
8,CC(C)(C)c1[nH]nc2c1C(c1ccncc1)C(C#N)=C(N)O2 (configuration not stated),-8.8% (inactive)
9,O=c1cc(CNC2CCCCC2)c2ccccc2[nH]1,11.2% (inactive)
10,CC(C)CCn1c(O)c(N=NC(=O)c2ccco2)c2ccccc21,24.4% (inactive)
11,CC(=O)Nc1ccc(NC(=O)CSc2nnc(NC(=O)C3CC3)s2)cc1,-6.1% (inactive)
12,COc1cccc(OCc2cc(C(=O)N(C)C3CC(C)(C)NC(C)(C)C3)no2)c1,-22.6% (inactive)
13,CC/C(C)=N\N=C\c1c(O)n(CC)c2cc(C3=NNC(=O)CC3)ccc12,-29.5% (inactive)
14,COc1ccc(CCNC(=O)c2oc3ccc(OC)cc3c2C)cc1,-13.3% (inactive)
15,O=C(CN1CCCCC1)Nc1ccc(N2CCCCCC2)cc1,-21% (inactive)
16,O=C(NCc1cccnc1)c1ccc2c(c1)C(=O)N(Cc1ccccc1)C2=O,-4.4% (inactive)
17,COc1cccc(C2Nc3ccccc3NC3=C2C(=O)CC(C)(C)C3)c1OC (configuration not stated),-8.8% (inactive)
18,COc1ccc(NC(=O)c2ccccc2NS(=O)(=O)c2ccc(C)cc2)c([N+](=O)[O-])c1,58.5% (inactive)
19,Cc1cc(C(=O)COC(=O)CN(C)S(=O)(=O)c2ccc(Cl)cc2)c(C)n1Cc1cccs1,-20.9% (inactive)
20,Cc1cc(NC(=O)CCC(=O)N(CC(=O)NC2CCCC2)c2cccc(F)c2)no1,-29.1% (inactive)
21,CC(C)Cc1nnc(NC(=O)CCC(=O)NC2CCCC2)s1,-20.3% (inactive)
22,Cc1cccc(S(=O)(=O)Nc2ccc(-c3nc4ccc(C)cc4s3)cc2)c1,-35.8% (inactive)
23,Cc1ccc(-c2nc(C=Nc3ccc(O)cc3)c(O)o2)cc1,57.6% (active)

row,Structure (SMILES),inhibition
1,CC1CCN(c2ccc(-c3cccs3)nn2)CC1,31.4% (active)
2,N#Cc1c(NC(=O)CSc2nnc(-c3ccccc3O)n2-c2ccccc2)sc2c1CCCC2,-23.8% (inactive)
3,CCOC(=O)c1c(C)[nH]c(C2=NNC(=Nc3ccc(OCC)cc3)SC2)c1C,-31.6% (inactive)
4,CC(=O)c1ccc(C(=O)N2CCCC(CO)(Cc3ccccc3C)C2)s1 (configuration not stated),-39% (inactive)
5,COc1cc(CN2CCNC(=O)C2CC(=O)N(C)CCCN2CCOCC2)cc(OC)c1 (configuration not stated),-24.5% (inactive)
6,Fc1ccc(NC(=S)NCc2cccnc2)cc1,-21.1% (inactive)
7,O=C(O)Cc1cc(I)c(Oc2ccc(O)c(I)c2)c(I)c1,-16.4% (inactive)
8,COC(=O)c1cccc(Cn2cc([N+](=O)[O-])cn2)c1,-7.1% (inactive)
9,CNC(=S)N/N=C/c1cn(Cc2ccc(C)cc2)c2ccccc12,70.4% (active)
10,C=CCn1c(SCc2nc3cc(C(F)(F)F)ccc3c(=O)[nH]2)nc2sc(CC)cc2c1=O,-9.3% (inactive)
11,COc1ccccc1N=Nc1ccc(O)c2ncccc12,-11.7% (inactive)
12,O=C(NCc1ccc(F)cc1)C(=O)Nc1nc(C23CC4CC(CC(C4)C2)C3)cs1,46.9% (inactive)
13,O=C(CCl)Nc1cccc(-c2cnc3ccccc3n2)c1,104% (active)
14,CC(C)/C=C/CN1CCN(CCCc2ccccc2)C(CCO)C1 (configuration not stated),45.1% (inactive)
15,Cc1ccc(S(=O)(=O)NC(C)(C)CSc2nnc(N)s2)cc1,-25.5% (inactive)
16,O=C(CCNS(=O)(=O)c1c(Cl)cccc1Cl)OCC(=O)c1ccccc1,10.5% (inactive)
17,Clc1cccc(CN2CCc3c([nH]c4ccccc34)C2)c1,73.3% (active)
18,CCOC(=O)c1cccc(NC(=O)c2ccc3c(c2)OCO3)c1,-56.6% (inactive)
19,CC(NC(=O)Cn1ncc(Cl)c(Cl)c1=O)C12CC3CC(CC(C3)C1)C2 (configuration not stated),87% (active)
20,COc1ccc(-c2nnc3n2N=C(C)CS3)cc1,8.4% (inactive)
21,CC(=O)Nc1ccc(C(=O)OCC(=O)Nc2c(F)cccc2F)cc1,-4.7% (inactive)
22,CCc1ccc(-c2nn(-c3ccccc3)cc2C2SCC(=O)N2Cc2ccco2)cc1 (configuration not stated),11.4% (inactive)
23,O=C(c1ccc(N2CCCC2)c([N+](=O)[O-])c1)N1CCN(c2ccccn2)CC1,-8.1% (inactive)

row,Structure (SMILES),inhibition
1,C/C(=N\NC(=O)c1ccoc1C)c1ccc(Br)s1,15.3% (inactive)
2,CCOCc1c(C(=O)NC2=Nc3ccccc3NC(CC)=C2C(=O)OCC)oc2ccccc12,4.5% (inactive)
3,CC(c1ccccc1)N1CCn2c(nc3cc(NC(=O)c4cccs4)ccc32)C1 (configuration not stated),0.3% (inactive)
4,Cc1ccccc1NC(=O)c1ccc(-c2ccc(Cl)cc2Cl)o1,-41.4% (inactive)
5,O=C(CSc1nnc(-c2ccccc2Br)o1)Nc1cccc2ccccc12,-22.5% (inactive)
6,Cc1nnc(NC(=O)c2cccc(S(=O)(=O)N3CCc4ccccc43)c2)s1,11.7% (inactive)
7,C=CCOC(=O)C1=C(C)Nc2nnnn2C1c1cc(OC)ccc1OC (configuration not stated),-1.8% (inactive)
8,CCN(CC)CCNC(=O)c1cn(CC)c2ccc(S(=O)(=O)N(C)C)cc2c1=O,-4.5% (inactive)
9,COc1ccc(C(=O)C2CCCN(Cc3cc(Cl)ccc3O)C2)c(OC)c1 (configuration not stated),-3.1% (inactive)
10,Clc1ccc(N/N=C/c2ccncc2)cc1Cl,-40.8% (inactive)
11,COc1ccc(/C=C/C(=O)c2ccc(C(=O)/C=C/c3ccc(OC)c(OC)c3)cc2)cc1OC,-4.9% (inactive)
12,O=C(Nc1ccccc1C(=O)NCc1ccccc1)c1ccco1,-14.6% (inactive)
13,C=C1C(=O)O[C@H]2[C@H]1[C@@H](O)CC(=C)[C@@H]1CC(=O)[C@@H](C)[C@H]21,9.7% (inactive)
14,CCOc1ccc(C(=O)NCCC(=O)N2CCC3(CC2)NCCc2[nH]cnc23)cc1,-23.8% (inactive)
15,CCOC(=O)C1=C(C)n2c(s/c(=C/c3cccc([N+](=O)[O-])c3)c2=O)=NC1c1ccc(O)c(OC)c1 (configuration not stated),95.3% (active)
16,CN(CCO)S(=O)(=O)c1ccc2c(c1)C(=NO)c1cc(S(=O)(=O)N(C)CCO)ccc1-2,-16% (inactive)
17,COc1ccc(CCNC2CC(=O)N(C3CCCCC3)C2=O)cc1OC (configuration not stated),-7.3% (inactive)
18,C/C(CC(=O)Nc1ccc2c(c1)OCCO2)=N\NC(=O)Cc1ccc(Cl)cc1,-8.8% (inactive)
19,Cc1ccc(C(=O)NNC(=S)NC(=O)c2ccc(Cl)cc2)cc1,31.1% (inactive)
20,CCc1ccc(NC(=O)CSc2nnnn2-c2cccnc2)cc1,-28.4% (inactive)
21,O=C(/C(=C/O)N=Nc1ccccc1)c1cccs1,-9.4% (inactive)
22,Cc1c(C(=O)N2CCN(c3ccccn3)CC2)sc2ncnc(N3CCOCC3)c12,-12.5% (inactive)
23,COc1cccc(-n2c(SCC#N)nnc2-c2cnccn2)c1,5.2% (inactive)

# From PubChem BioAssay AID1578 (Sanford-Burnham Center for Chemical Genomics, 2009)
